{"source": "PubChem BioAssay (NCI)", "note": "This is part of a sample that, as a whole, favours compounds with a hit. Of some 79,000 tested, about 15% had one in any assay. Unmarked numbers belong to inactive results. Activity calls are given as the source filed them. Cut-off read from the data, not from the text of the source: active = growth inhibition above about 70%; inactive = the rest."}
{"assay": "NCI Yeast Anticancer Drug Screen. Data for the rad50 strain (AID 155);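 note: 0% = growth of vehicle-only cultures of the same strain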", "details": "S. cerevisiae rad50 strain growth inhibition; at 50.0 µM; active compounds read high", "method_in_brief": "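Genetically altered yeast (DNA repair pathway); compound treatment; growth inhibition vs vehicle ctrl.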", "units": {"growth inhibition": "%"}}
{"smiles": "C=CCNC(=O)c1ccc(OC)cc1", "growth inhibition": 12.5}
{"smiles": "O=C(Nc1cc(-c2ccccc2)[nH]n1)c1ccc(Cl)cc1", "growth inhibition": -5.35}
{"smiles": "O=[N+]([O-])c1ccc(N=Nc2ccccc2)cc1", "growth inhibition": 11.4}
{"smiles": "N=c1c(C(=O)OCc2ccccc2)ncc(CCl)n1O", "growth inhibition": 37.3}
{"smiles": "CCOC(=O)c1cc(/C=C/c2ccc(Cl)cc2Cl)on1", "growth inhibition": -31.4}
{"smiles": "CC1NC(=O)NC1CCCCCC(=O)O", "note": "(stereo unspecified)", "growth inhibition": 8.3}
{"smiles": "COc1ccc(C2OC(N)=C(O)C2=O)cc1OC", "note": "(stereo unspecified)", "growth inhibition": -4.25}
{"smiles": "Cc1nc2ccccc2c2nnc(SCC(=O)N(Cc3ccccc3)c3ccccc3)n12", "growth inhibition": 6.9}
{"smiles": "Cc1cc(NC(=O)CSCC(=O)O)no1", "growth inhibition": -19.2}
{"smiles": "N#CCCc1ccc(O)cc1", "growth inhibition": -25.1}
{"smiles": "Cc1cc(N2CCC(N3CCCC3)CC2)nc(/N=C(\\N)Nc2ccc(Cl)c(Cl)c2)n1", "growth inhibition": 18.1}
{"smiles": "OC1OC(COC(c2ccccc2)(c2ccccc2)c2ccccc2)C(O)C(O)C1O", "note": "(stereo unspecified)", "growth inhibition": -11.9}
{"smiles": "NC(N)=Nc1cc2ccccc2c2ccccc12", "growth inhibition": -1.2}
{"smiles": "O=C(/C=C/C(=O)c1ccccc1)c1ccccc1", "growth inhibition": 41.8}
{"smiles": "CSc1[nH]c(=O)ncc1F", "growth inhibition": 4.15}
{"smiles": "CCOC(=O)CNN", "growth inhibition": -7.2}
{"smiles": "CCC(C)(C)C1CCC(O)CC1", "note": "(stereo unspecified)", "growth inhibition": 10.2}
{"smiles": "Cc1c(O)cccc1O", "growth inhibition": -5.55}
{"smiles": "C/C(=C\\c1cc(Cl)ccc1OCC(=O)O)[N+](=O)[O-]", "growth inhibition": 38.1}
{"smiles": "COc1cccc(/C=N/NC(=S)NC2CC3CCC2C3)c1O", "note": "(stereo unspecified)", "growth inhibition": -21.6}
{"smiles": "Cc1cc(OCCO)cc(C)c1Cl", "growth inhibition": -20.9}
{"smiles": "CC(C)CCOC(=O)c1ccccc1", "growth inhibition": -7.2}
{"smiles": "COC(=O)/C=C/C(=O)NC(N)=O", "growth inhibition": -19.6}
{"smiles": "O=[N+]([O-])c1ccc(O)c(S(=O)(=O)O)c1", "growth inhibition": 8.55}
{"smiles": "O=c1cc(-c2ccccc2)[nH]c(=S)[nH]1", "growth inhibition": -13.4}
{"smiles": "CC(C)C1CCCCC1O", "note": "(stereo unspecified)", "growth inhibition": -9.15}
{"smiles": "CCOc1ccc(Br)cc1/C=N\\N=C\\c1cc(Br)ccc1OCC", "growth inhibition": -9.15}
{"smiles": "CCCNC(=O)c1ccc(S(N)(=O)=O)cc1", "growth inhibition": -1.5}
{"smiles": "O=C(O)CNC(=O)c1ccccc1", "growth inhibition": -46}
{"smiles": "O=C(O)CCC(NC(=O)OCc1ccccc1)C(=O)O", "note": "(stereo unspecified)", "growth inhibition": -4.05}
{"smiles": "O=C(N/N=C/c1ccccc1O)Nc1nn[nH]n1", "growth inhibition": -15.8}
{"smiles": "CC1CCC(C(=O)O)N1", "note": "(stereo unspecified)", "growth inhibition": 29.6}
{"smiles": "CCCCNC1(C#N)CCN(Cc2ccccc2)CC1", "growth inhibition": -2.25}
{"smiles": "O=C1OC(=O)C2C1C1(Cl)C(Cl)=C(Cl)C2(Cl)C2C(=O)OC(=O)C21", "note": "(stereo unspecified)", "growth inhibition": 2.45}
{"smiles": "O=C(O)C(Cc1ccccc1)C(=O)O", "growth inhibition": 5.8}
{"smiles": "CC(C)=NNc1ccc([N+](=O)[O-])cc1[N+](=O)[O-]", "growth inhibition": 35.1}
{"smiles": "O=c1[nH]n(-c2ccccc2)c(=O)cc1Cl", "growth inhibition": -0.9}
{"smiles": "C=CCc1cc(C(C)=O)cc(OC)c1O", "growth inhibition": -16.1}
{"assay": "NCI Yeast Anticancer Drug Screen. Data for the mec2-1 strain (AID 157)", "details": "S. cerevisiae mec2-1 strain, at 50.0 µM, active compounds read high", "method_in_brief": "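Compounds were applied to mec2-1 yeast cells. Their growth was then compared with that of vehicle-treated cultures to give growth inhibition.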"}
{"smiles": "C=CCNC(=O)c1ccc(OC)cc1", "growth inhibition": "6.5%"}
{"smiles": "O=C(Nc1cc(-c2ccccc2)[nH]n1)c1ccc(Cl)cc1", "growth inhibition": "-21.1%"}
{"smiles": "O=[N+]([O-])c1ccc(N=Nc2ccccc2)cc1", "growth inhibition": "12.2%"}
{"smiles": "N=c1c(C(=O)OCc2ccccc2)ncc(CCl)n1O", "growth inhibition": "80.5% (active)"}
{"smiles": "CCOC(=O)c1cc(/C=C/c2ccc(Cl)cc2Cl)on1", "growth inhibition": "-52.7%"}
{"smiles": "CC1NC(=O)NC1CCCCCC(=O)O", "note": "(stereo unspecified)", "growth inhibition": "11.4%"}
{"smiles": "COc1ccc(C2OC(N)=C(O)C2=O)cc1OC", "note": "(stereo unspecified)", "growth inhibition": "-23.1%"}
{"smiles": "Cc1nc2ccccc2c2nnc(SCC(=O)N(Cc3ccccc3)c3ccccc3)n12", "growth inhibition": "6.6%"}
{"smiles": "Cc1cc(NC(=O)CSCC(=O)O)no1", "growth inhibition": "-34.5%"}
{"smiles": "N#CCCc1ccc(O)cc1", "growth inhibition": "-44.2%"}
{"smiles": "Cc1cc(N2CCC(N3CCCC3)CC2)nc(/N=C(\\N)Nc2ccc(Cl)c(Cl)c2)n1", "growth inhibition": "-2.25%"}
{"smiles": "OC1OC(COC(c2ccccc2)(c2ccccc2)c2ccccc2)C(O)C(O)C1O", "note": "(stereo unspecified)", "growth inhibition": "-0.95%"}
{"smiles": "NC(N)=Nc1cc2ccccc2c2ccccc12", "growth inhibition": "-7.15%"}
{"smiles": "O=C(/C=C/C(=O)c1ccccc1)c1ccccc1", "growth inhibition": "16.4%"}
{"smiles": "CSc1[nH]c(=O)ncc1F", "growth inhibition": "4.1%"}
{"smiles": "CCOC(=O)CNN", "growth inhibition": "9.3%"}
{"smiles": "CCC(C)(C)C1CCC(O)CC1", "note": "(stereo unspecified)", "growth inhibition": "6.6%"}
{"smiles": "Cc1c(O)cccc1O", "growth inhibition": "-17.4%"}
{"smiles": "C/C(=C\\c1cc(Cl)ccc1OCC(=O)O)[N+](=O)[O-]", "growth inhibition": "56.1%"}
{"smiles": "COc1cccc(/C=N/NC(=S)NC2CC3CCC2C3)c1O", "note": "(stereo unspecified)", "growth inhibition": "-33.1%"}
{"smiles": "Cc1cc(OCCO)cc(C)c1Cl", "growth inhibition": "-65.8%"}
{"smiles": "CC(C)CCOC(=O)c1ccccc1", "growth inhibition": "-22.5%"}
{"smiles": "COC(=O)/C=C/C(=O)NC(N)=O", "growth inhibition": "-41.2%"}
{"smiles": "O=[N+]([O-])c1ccc(O)c(S(=O)(=O)O)c1", "growth inhibition": "-20.6%"}
{"smiles": "O=c1cc(-c2ccccc2)[nH]c(=S)[nH]1", "growth inhibition": "-11.9%"}
{"smiles": "CC(C)C1CCCCC1O", "note": "(stereo unspecified)", "growth inhibition": "-9.1%"}
{"smiles": "CCOc1ccc(Br)cc1/C=N\\N=C\\c1cc(Br)ccc1OCC", "growth inhibition": "-29.2%"}
{"smiles": "CCCNC(=O)c1ccc(S(N)(=O)=O)cc1", "growth inhibition": "1%"}
{"smiles": "O=C(O)CNC(=O)c1ccccc1", "growth inhibition": "-4.45%"}
{"smiles": "O=C(O)CCC(NC(=O)OCc1ccccc1)C(=O)O", "note": "(stereo unspecified)", "growth inhibition": "2.55%"}
{"smiles": "O=C(N/N=C/c1ccccc1O)Nc1nn[nH]n1", "growth inhibition": "-10.2%"}
{"smiles": "CC1CCC(C(=O)O)N1", "note": "(stereo unspecified)", "growth inhibition": "6.5%"}
{"smiles": "CCCCNC1(C#N)CCN(Cc2ccccc2)CC1", "growth inhibition": "-7.95%"}
{"smiles": "O=C1OC(=O)C2C1C1(Cl)C(Cl)=C(Cl)C2(Cl)C2C(=O)OC(=O)C21", "note": "(stereo unspecified)", "growth inhibition": "12.4%"}
{"smiles": "O=C(O)C(Cc1ccccc1)C(=O)O", "growth inhibition": "-7.15%"}
{"smiles": "CC(C)=NNc1ccc([N+](=O)[O-])cc1[N+](=O)[O-]", "growth inhibition": "12.8%"}
{"smiles": "O=c1[nH]n(-c2ccccc2)c(=O)cc1Cl", "growth inhibition": "2.25%"}
{"smiles": "C=CCc1cc(C(C)=O)cc(OC)c1O", "growth inhibition": "-6.7%"}
